# BCR signal inh – qHTS Assay to Find Inhibitors of Chronic Active B-Cell Receptor Signaling. ABC-DLBCL IkBa-CBG/CBR reporter, luminescence ratio, 4 h. Potency, µM (series often up to 46.1 µM), for inactives: at the top dose activity change, negative = inhibition, usual class: inhibitors. hit rate 0.05% among 340,000. AID 493014, 2011; active = well fitted inhibition curve with a large enough effect in the signal ratio, with a control signal flat, not every such curve was filed as active; inconclusive = small, poorly fitted or top-dose-only effect, or effect the other way, or a change in a side signal; the % refers to the signal ratio;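 note: plate controls were basal doxycycline-induced cells for no effect and cells given 10 µM MG132 for full effect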
#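 Concentration-response series (up to 46 uM) were applied to TMD8 dual-reporter cells for 4 h at 37C with doxycycline. Green/red ratio, after filter-overlap correction, defined %Activity; red signal alone was normalised to basal cells and zero luminescence.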
# Abeta yeast res – qHTS for compounds that reverse cellular toxicity of Amyloid beta (A-beta) peptide in yeast: Primary Screen; yeast expressing A-beta42, growth rescue, OD600, 48 h; response scale: 0% DMSO, 100% iron-clioquinol control; Potency, µM (highest dose often 46.1 µM), hits mostly activators; hit rate 0.063% among 410,000; note: nearly all actives have a fitted effect of over 55% in size
#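 Yeast A-beta toxicity model in growth medium with pinned compounds, 48 h at 30 C; growth read as absorbance at 600 nm. Normalized to FeCl3/clioquinol equimolar mix (positive) and DMSO (negative).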
# FUS yeast rescue – qHTS for Suppressors of FUS Proteinopathy: Primary screen using FUS-linked yeast assay; S. cerevisiae FUS-expressing, growth rescue, OD600, 24 h; Potency, µM (highest dose often 76.6 µM), usual class: activators; hit rate 0.24% among 390,000; AID 1347120, 2019;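 note: plate controls were DMSO vehicle for no effect and reference control for full effect; nearly all actives have a fitted effect of over 55% in size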
#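 Galactose (2%) drives FUS expression in yeast precultured in raffinose; seeding density OD 0.005. Test compounds incubated 24hr at 30C and 99% humidity before absorbance at 600 nm was measured.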
# aSyn rescue – qHTS of alpha-syn Inhibitors; Yeast expressing alpha-synuclein, growth rescue, BacTiter-Glo, 24 h; Potency, µM (titrated, usually from 46.1 µM), without a hit: at the top dose growth rescue (activation), actives largely listed as activators; hit rate 0.14% among 370,000; AID 652106, 2013; note: % of control where 0% means no effect; nearly all actives have a fitted effect of over 65% in size
#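 Screening used galactose-induced yeast with toxic alpha-synuclein levels, exposed to compound for 24 hr at 30 deg C. Cell growth, read with BacTiter-Glo luminescence, gave the measured signal.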
# TDP43 rescue – qHTS of TDP-43 Inhibitors; TDP-43 expressing yeast growth rescue, BacTiter-Glo, 24 h; Potency, µM (doses to about 46.1 µM), inactives show top-dose growth rescue (activation), hits mostly activators; hit rate 1.8% among 410,000; AID 652104, 2013; note: % of control where 0% means no effect; nearly all actives have a fitted effect of over 50% in size
#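 Readout is BacTiter-Glo luminescence of cell growth, so inhibitors register as activators. TDP-43-expressing yeast at OD600=0.02 in galactose medium, after raffinose pregrowth to mid-log, were incubated with compound for 24 hr at 30 deg C.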
# uPA generation – qHTS for Inhibitors of Cell Surface uPA Generation; cell surface uPA generation assay, qHTS; Potency, µM (top dose mostly 38.3 µM), for the others: at the top dose activity change, negative = inhibition, hits mostly inhibitors; hit rate 0.31% among 330,000; active = well fitted inhibition curve with a large enough effect; inconclusive = small, poorly fitted or top-dose-only effect; inactive = no such curve, though single readings can be large or run the other way; tested in mouse RAW 264.7 cells; note: % is set by controls: 0 for no effect and ±100 for the full control effect; nearly all actives have a fitted effect of over 55% in size
# Numbers without * were called inactive; i = inactive; ? = inconclusive; . = no result shown; [ ] = remark or other dose. Sampled rows, rich in hits. Any-hit rate of the full collection: about 2.3%. Unless noted, calls come from the whole dose curve; as a rule, active = well fitted curve in the direction sought with a large enough effect; inconclusive = small, poorly fitted or top-dose-only effect, or another doubt; inactive = no such curve, though single readings can be large; an effect the other way counts as inactive or inconclusive. Potency is the fitted concentration of half-maximal effect.
SMILES,BCR signal inh,Abeta yeast res,FUS yeast rescue,aSyn rescue,TDP43 rescue,uPA generation
COc1ccccc1NC(=O)c1cccc(S(=O)(=O)N2CCCCCC2)c1,.,i,i,.,35µM*,.
O=c1c(Cc2ccc(Cl)cc2)c(O)ccn1Cc1cccc(Cl)c1,2%,i[9.22 µM],i,-6%,-4%,2%
O=C(c1ccc(Cl)cc1)C(CN1CCCC1)c1ccccc1 (stereo unspecified),?,i,i,1%,?,5µM*
COc1ccc(N/N=C(/C(C)=O)N2CCCc3ccccc32)cc1,?,i,i,-3%,20µM*,-9%
N/C(=N\OC(=O)CCCOc1ccc(Cl)cc1Cl)c1ccncc1,9%,i,i,21%,?,8%
O=C(CSc1cccc[n+]1[O-])N1CCCCCC1,0%,i,i,0%,9%,1%
CC(C(Sc1ccccc1N)c1ccccc1)[N+](=O)[O-] (stereo unspecified),-13%,i,i,7%,?,11µM*
Clc1ccc2c(c1)c1cc(Cl)ccc1n2CN1CCOCC1,?,i,i,-25%,6.3µM*,3%
CCOC(=O)N/N=C/c1ccc(Oc2ccccc2)cc1,?,?,i,1%,18µM*,-1%
CC(C)(C)NC(=O)C(c1cccc2ccccc12)n1c(=O)c(-c2ccccc2)nc2ccccc21 (stereo unspecified),.,i,i,-13%,35µM*,.
CC(C)CC(=O)NC(=S)Nc1ccc(N2CCN(C(=O)c3cccs3)CC2)cc1,?,i,i,-4%,18µM*,-7%
O=[N+]([O-])c1cccc(-c2ccc(SCc3cccnc3)nn2)c1,-11%,i,i,8%,16µM*,-2%
O=C(Nc1ccc(Cl)c([N+](=O)[O-])c1)c1ccncc1,?,i,.,0%,-5%,4%
c1ccc(CN=C2NN=C(c3ccccc3)CS2)cc1,?,i,i,5%,13µM*,0%
O=C(COC(=O)/C=C/c1ccc(C(F)(F)F)cc1)NC1CCCC1,-1%,i,i,11%,10µM*,-9%
CCN(CC)C(=O)C1CCCN(c2ncnc3c2cnn3-c2ccc(Cl)cc2)C1 (stereo unspecified),?,i,?,3%,20µM*,6%
COC(=O)c1cc(NC(=O)COC(=O)CCc2c[nH]c3ccccc23)cc(C(=O)OC)c1,-10%,i,i,0%,20%,2%
CC(=O)C1=C(Nc2ccccc2)CC(C)(O)C(C(C)=O)C1c1ccccc1 (stereo unspecified),1%,i,i,-6%,-6%,2%
COc1ccc(OC)c(NC(=O)c2ccc(NC(C)=O)cc2)c1,?,i,i,2%,-5%,6%
Cc1ccc2oc(C(F)(F)C(F)F)cc(=O)c2c1,?,i,i,-5%,2%,6%
c1ccc(-c2cc(-c3nc4ccccc4[nH]3)c3ccccc3n2)cc1,?,i,i,-1%,16µM*,0%
CCOc1ccc(N=Nc2ccc(O)c3ncccc23)cc1,?,?,i,13µM*,?,-1%
COc1ccc(NC(=O)c2cc(-c3ccccc3Cl)on2)cc1,?,i,i,-9%,14%,-26%
CCN(c1ccccc1)C(CNS(=O)(=O)c1ccccc1)c1ccccc1 (stereo unspecified),.,i,i,.,18µM*,.
Cc1ccc2nc(SCC(=O)Nc3ccc(Cl)cc3)nc(=O)n2c1,-4%,i,i,1%,25%,0%
SMILES,BCR signal inh,Abeta yeast res,FUS yeast rescue,aSyn rescue,TDP43 rescue,uPA generation
COc1ccc(CCCNC(=O)C2Cc3c(-c4ccccc4)ccnc3O2)cc1 (stereo unspecified),.,i,i,15%,32µM*,.
Cc1ccc2ccc3cc(C(=O)N4CCN(c5ccccc5F)CC4)nc3c2[nH]1,.,i,i,3%,?,.
Cc1oc(-c2ccccc2Cl)nc1CS(=O)CC(=O)N1CCN(c2cccc(C(F)(F)F)c2)CC1 (stereo unspecified),-1%,i,25µM*,.,?,.
CC(C)N(C(=O)c1ccccc1-c1ccccc1)C(C)C,11%,i,i,20µM*,-3%,4%
N/C(=N\OC(=O)c1ccco1)c1ccccc1,?,i,i,2%,?,3%
Cc1ccc(NC(=O)c2ccc(NCc3ccc(F)cc3)nc2)cc1,-4%,i,i,?,-4%,3%
N#Cc1cc(O)c(-n2nnc3ccccc32)cc1C#N,12%,i,i,2%,-13%,0%
CC1CCc2nn(CC(=O)NCCC3=CCCCC3)cc2C1 (stereo unspecified),11%,?,i,-2%,18µM*,10%
Nc1cccc2nsnc12,-1%,i,i,-3%,-29%,-1%
O=C(COC(=O)c1c(Cl)cccc1Cl)Nc1ccccc1Br,?,i,.,3%,14µM*,-5%
Cc1cc(NC(=O)COC(=O)c2c(Cl)cccc2Cl)no1,6%,i,i,-3%,16µM*,-4%
Cc1ccnc(NC(=O)c2cc3cc(F)ccc3s2)c1,?,i,i,-18%,-3%,0%
Cc1cccc(/C(N)=N/OC(=O)c2ccco2)c1,?,i,i,-38%,22µM*,-8%
Cc1cc(NCc2ccco2)nc(N2CCC(C(=O)NC3CCCCC3)CC2)n1,-16%,i,i,?,-31%,-1%
COc1ccc(CC(=O)Nc2ccc3nc(Nc4cccc(Cl)c4)cc(C)c3c2)cc1,.,i,?,.,?,.
Cc1ccc2[nH]cc(CCNC(=O)c3cccnc3)c2c1,-4%,i,i,8%,-14%,1%
Cc1cc(C)cc(OCc2nc3ncc(Br)cc3[nH]2)c1,.,i,i,-2%,4%,-11%
Cc1ccc2nc(NC(=O)CCn3c(=O)sc4ccccc43)sc2c1,?,i,i,-5%,20µM*,-3%

# Compound activity as filed in PubChem BioAssay.
